Results as given in PubChem BioAssay (NCI).
Several values for one entry are separate records, joined by “and”; a condition that tells them apart may be missing. Identical values can stand only once. This is part of a sample that, as a whole, favours compounds with a hit. Of some 79,000 tested, about 15% had one in any assay. Cut-off read from the data, not from the text of the source: active = growth inhibition above about 70%; inactive = the rest.

Legend:
[1] = NCI Yeast Anticancer Drug Screen. Data for the rad50 strain (AID 155);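 note: 0% = growth of vehicle-only cultures of the same strain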; settings: S. cerevisiae rad50 strain growth inhibition, active compounds read high; at 50.0 µM unless noted
Procedure, shortened: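 Yeast carrying a defined DNA repair defect were exposed to test compounds, and growth was compared with vehicle-treated controls to give percent inhibition.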

[2] = NCI Yeast Anticancer Drug Screen. Data for the mec2-1 strain (AID 157); settings: S. cerevisiae mec2-1 strain, active compounds read high; at 50.0 µM unless noted
Procedure, shortened: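 Mutant yeast (mec2-1) grown with compound; growth inhibition relative to vehicle control reported.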

[3] = NCI Yeast Anticancer Drug Screen. Data for the sgs1 mgt1 strain (AID 161);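 note: 0% = growth of cultures given vehicle only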; settings: S. cerevisiae sgs1 mgt1 strain, active compounds read high; at 50.0 µM unless noted
Procedure, shortened: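 Yeast cells carrying a defined DNA-repair defect were exposed to test compounds. Growth inhibition was measured relative to vehicle-treated controls.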

[4] = NCI Yeast Anticancer Drug Screen. Data for the cln2 rad14 strain (AID 165);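 note: 0% = growth equal to vehicle treated cultures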; settings: S. cerevisiae cln2 rad14 strain, active compounds read high; at 50.0 µM unless noted
Procedure, shortened: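 Readout is yeast growth inhibition versus vehicle-treated controls, using a strain with cln2 and rad14 alterations exposed to compound.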

[5] = NCI Yeast Anticancer Drug Screen. Data for the bub3 strain (AID 167); settings: S. cerevisiae bub3 mutant strain, active compounds read high; at 50.0 µM unless noted
Procedure, shortened: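 Compounds were applied to a genetically altered yeast strain carrying a cell-cycle control defect. Growth inhibition was scored against vehicle-treated controls.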

[6] = NCI Yeast Anticancer Drug Screen. Data for the mlh1 rad18 strain (AID 175); settings: S. cerevisiae mlh1 rad18 strain growth inhibition, active compounds read high; at 50.0 µM unless noted
Procedure, shortened: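 Genetically defined yeast (DNA repair-deficient) exposed to compounds; growth inhibition determined relative to vehicle.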

Measured: growth inhibition

Cc1ccc(SCC(O)=C2C(=O)CCCC2=O)cc1
inactive: [1] -11.4% | [2] -12.3% | [3] 15.1% | [4] -0.45% | [5] -2.25% | [6] -7.45%

Cc1cccc2c1/C(=C1/c3ccccc3C(=O)c3cccc(C)c31)c1ccccc1C2=O
inactive: [1] -4.85% | [2] -24.1% | [3] -3.45% | [4] 14.3% | [5] -1.2% | [6] -6.15%

Cc1cc(C)c(C(=O)c2cccc(C)c2C(=O)O)c(C)c1
inactive: [1] 4% | [2] -20.8% | [3] 7.85% | [4] 14.1% | [5] 9.85% | [6] 18%

COC(=O)c1ccc(N=NN(C)CN=[N+]=[N-])cc1
inactive: [1] 13.3% | [2] 19.7% | [3] 21.2% | [4] -21.3% | [5] 11.3% | [6] 3.15%

O=C(CCCN1CCC2(CC1)CC(=O)N(N1CCOCC1)C2=O)c1ccc(F)cc1
inactive: [1] -4.65% | [2] 6.1% | [3] 2.75% | [4] 4.5% | [5] -3.4% | [6] 14.9%

COC(=O)C(NC(=O)c1ccccc1)C(c1ccc(Cl)cc1)P(=O)(OC)OC (configuration not stated)
inactive: [1] -19.6% | [2] -1% | [3] 12% | [4] 22.2% | [5] -7.85% | [6] -17.9%

CC(=O)Nc1cc(C(=O)Nc2cc(C(=O)Nc3cc(C(=O)Nc4cc(C(=O)Nc5cc(C(=O)NCCC(=O)NCCCN(C)C)n(C)c5)n(C)c4)n(C)c3)n(C)c2)n(C)c1
inactive: [1] 9.7% | [2] -41.5% | [3] -18.6% | [4] -4% | [5] -31.9% | [6] -37.8%

CCOC(=O)C(C#N)=C(C)C
inactive: [1] -12.6% and 26.9% | [2] 7.8% and 2.75% | [3] -2.55% and 17% | [4] -19.1% and -1.1% | [5] 0.65% and -13.8% | [6] 20.4% and 17.1%

Oc1ccccc1-c1cc(-c2ccccc2)nc(NCCCNc2nc(-c3ccccc3)cc(-c3ccccc3O)n2)n1
inactive: [1] -11.2% | [2] 8% | [3] -5.3% | [4] -14.8% | [5] 35% | [6] 14.2%

CC(=O)Oc1ccc2c(c1)[nH]c1c3ccc(OC(C)=O)cc3oc(=O)c21
inactive: [1] -21.4% | [2] -26.9% | [3] -8.05% | [4] 5.8% | [5] -2.85% | [6] -13.7%

C=CC(=O)OCCOCCCC
inactive: [1] 8.75% | [2] 5.4% | [3] -4.7% | [4] -21.9% | [5] -15.1% | [6] 4.85%

CC(C)(CO)N=Cc1ccccc1O
inactive: [1] -0.25% | [2] -1.6% | [3] -14.2% | [4] -3.8% | [5] -13.3% | [6] 6.35%

O=C(O)C1(C(=O)O)CCCCC1.[NH2-].[NH2-].[Pt+2]
inactive: [1] 2.65% | [2] 17.5% | [3] 1.6% | [4] 22.2% | [5] 7.6% | [6] 15.8%

OCCN/N=C/c1ccncc1
inactive: [1] -4.35% | [2] -52.2% | [3] -20.2% | [4] 15.2% | [5] -14.3% | [6] 23.8%

CC(=O)Nc1cc(Cl)ccc1[N+](=O)[O-]
inactive: [1] 8.95% | [2] 9.35% | [3] 27.9% | [4] 1.25% | [5] 17.4% | [6] 5.95%

O=C(c1ccccc1)C1CC1C(=O)c1ccccc1 (configuration not stated)
inactive: [1] -3.55% | [2] -11.8% | [3] -6.1% | [4] -61.5% | [5] 38.3% | [6] -3.45%

CCCCCCC/C=C/C1CC(=O)OC1=O (configuration not stated)
inactive: [1] 18.4% | [2] 11.2% | [3] 9.55% | [4] 7.05% | [5] 4.05% | [6] 29.6%

COC(=O)CSc1cc(Cl)c(C)cc1S(=O)(=O)Nc1n[nH]c(N)n1
inactive: [1] -14.2% | [2] -7.5% | [3] -11% | [4] -6.65% | [5] -9.75% | [6] 10.2%

O=S(=O)(O)c1ccc(Nc2ccccc2)cc1
inactive: [1] -1.2% and 5.95% | [2] -38.8% and -24.1% | [3] -11% | [4] -18.3% | [5] 2% | [6] -20.9% and 6.2%

Cc1ccc(S(=O)(=O)CCN2CCN(C)CC2)cc1
inactive: [1] 8.6% | [2] -9.25% | [3] -12.7% | [4] -26% | [5] -2.65% | [6] 1.05%

C/C(CCCCCCCCCCCC/C(C)=N\Nc1ccc([N+](=O)[O-])cc1[N+](=O)[O-])=N/Nc1ccc([N+](=O)[O-])cc1[N+](=O)[O-]
inactive: [1] -15.8% | [2] 5.25% | [3] -3.2% | [4] 27.2% | [5] 2.3% | [6] 31.6%

Cc1ccc(C(=O)NNC(=O)c2ccc(C)cc2)cc1
inactive: [1] -10.5% | [2] -18.4% | [3] -11.1% | [4] 2.8% | [5] -10.9% | [6] -5.15%
